Test results: PubChem BioAssay (NCATS)
Inconclusive results are not listed. Active and inactive are the calls of the source. Calls come from the whole dose curve; as a rule, active = well fitted curve in the direction sought with a large enough effect; inconclusive = small, poorly fitted or top-dose-only effect, or another doubt; inactive = no such curve, though single readings can be large; an effect the other way counts as inactive or inconclusive.

Biological target: Cytochrome P450 3A4 (Homo sapiens) (UniProt P08684)
Experiment: qHTS Assay for Inhibitors and Substrates of Cytochrome P450 3A4 (AID 884); note: potency is the fitted concentration of half-maximal effect; nearly all actives have a fitted effect of over 50% in size
Conditions: recombinant CYP3A4, Luciferin-PPXE luminescence; series mostly up to 57.1 µM
Summary of the method: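 20 nM human CYP3A4 with 25 uM Luciferin-PPXE (at KM) in 200 mM KPO4, preincubated 10 min with compound; NADPH regeneration started a 60 min RT reaction. Luciferin detected by luminescence, normalized to 57 uM ketoconazole as full inhibition.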

Cytochrome P450 3A4 (Homo sapiens), sequence (P08684 whole entry, looked up): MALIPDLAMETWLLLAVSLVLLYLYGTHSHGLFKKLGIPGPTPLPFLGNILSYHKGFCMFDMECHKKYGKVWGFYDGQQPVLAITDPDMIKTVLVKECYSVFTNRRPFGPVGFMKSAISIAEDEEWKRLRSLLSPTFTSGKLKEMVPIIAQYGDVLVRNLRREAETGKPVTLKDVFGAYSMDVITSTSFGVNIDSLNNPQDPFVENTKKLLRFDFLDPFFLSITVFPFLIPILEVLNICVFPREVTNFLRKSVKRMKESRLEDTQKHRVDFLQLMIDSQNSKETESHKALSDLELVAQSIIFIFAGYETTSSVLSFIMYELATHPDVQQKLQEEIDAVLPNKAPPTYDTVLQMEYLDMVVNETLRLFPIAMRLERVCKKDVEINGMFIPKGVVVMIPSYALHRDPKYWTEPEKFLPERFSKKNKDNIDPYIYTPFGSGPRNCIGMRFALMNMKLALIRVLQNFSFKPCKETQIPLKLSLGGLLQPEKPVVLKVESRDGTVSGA

Potency, active:
CCC/C=C(\CCC)C(NC(=O)c1cccs1)c1ccc(C(=O)OC)cc1 (stereo not given) 1260 nM
COc1ccc2nc3c(cc2c1)Cc1ccccc1-3 6310 nM
c1ccc2c(c1)Cc1cc3cc4c(cc3nc1-2)OCO4 1000 nM
C[C@@H](C(=O)Nc1ccc2ccccc2c1)[C@H]1C[C@]1(C)[C@H](NP(=O)(c1ccccc1)c1ccccc1)c1ccccc1 2000 nM
CCC/C=C(\CCC)C(NS(=O)(=O)c1cccc2cccnc12)c1ccc(-c2ccccc2)cc1 (stereo not given) 3160 nM
CCCC[C@@H]1C[C@H]1C(NC(=O)c1cccs1)c1ccc(C(F)(F)F)cc1 (stereo not given in full) 3160 nM
CCC[C@@H]1C[C@@]1(CCC)C(NS(=O)(=O)c1cccc2cccnc12)c1ccc(Cl)cc1 (stereo not given in full) 794 nM
c1ccc2c(c1)Cc1cc3ccccc3nc1-2 20000 nM
COC(=O)[C@@]1(Cc2ccc(F)cc2)[C@H]2c3cc(C(=O)N4CCCC4)n(Cc4cccc5ccccc45)c3C[C@H]2CN1C(=O)c1ccccc1 2000 nM
CCC/C=C(\CCC)C(NS(=O)(=O)c1cccc2cccnc12)c1ccc(C(=O)OC)cc1 (stereo not given) 5010 nM
COC(=O)[C@@]1(Cc2ccc(F)cc2)[C@H]2c3cc(C(=O)N4CCCC4)n(CCc4ccc(O)c(O)c4)c3C[C@H]2CN1C(=O)c1ccccc1 2510 nM
COC(=O)[C@@]1(Cc2ccccc2)[C@H]2c3cc(C(=O)N4CCCC4)n(Cc4ccc(O)c(OC)c4)c3C[C@H]2CN1C(=O)c1ccccc1 2000 nM

Biological target: Cytochrome P450 3A4 (Homo sapiens) (UniProt P08684)
Experiment: qHTS Assay for Activators of Cytochrome P450 3A4 (AID 885); note: nearly all actives have a fitted effect of over 65% in size
Conditions: recombinant CYP3A4, Luciferin-PPXE luminescence, 60 min; series mostly up to 57.1 µM
Summary of the method: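 20nM CYP3A4 + 25uM Luciferin-PPXE (=KM), 200mM KPO4; cpd 10 min RT; NADPH regen, 60 min RT; stop w/ detection buffer, 20 min; luminescence. Normalized to 57 uM ketoconazole.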

Potency, inactive:
CCC/C=C(\CCC)C(NC(=O)c1cccs1)c1ccc(C(=O)OC)cc1 (stereo not given)
C[C@@H](C(=O)O)[C@H]1C[C@]1(C)[C@H](NC(=O)OCc1ccccc1)c1ccccc1
COc1ccc2nc3c(cc2c1)Cc1ccccc1-3
c1ccc2c(c1)Cc1cc3cc4c(cc3nc1-2)OCO4
CCC/C=C(\CCC)C(NS(=O)(=O)c1cccc2cccnc12)c1ccc(-c2ccccc2)cc1 (stereo not given)
CCCCCC1=C2CNC(CC(C)C)(C(=O)OC)C=C2C(C)C1=O (stereo not given)
COC(=O)[C@@]1(Cc2ccc(OC)cc2)[C@H]2c3cc(C(=O)N4CCCC4)n(Cc4cc(F)cc5c4OCOC5)c3C[C@H]2CN1C(=O)c1ccccc1
O=C(NCc1cc(F)cc2c1OCCO2)[C@H]1C[C@@H]1[C@H](NP(=O)(c1ccccc1)c1ccccc1)c1ccccc1
C[C@@H](C(=O)Nc1ccc2ccccc2c1)[C@@H]1C[C@@]1(C)[C@@H](NC(=O)c1cnccn1)c1ccccc1
S=C(Nc1ccccc1)Nc1ccccc1C#Cc1ccccc1
OC1c2ccccc2-c2nc3ccccc3cc21 (stereo not given)
CC[C@H]1C2=C3C(CC[C@H]4C(OC)OC[C@](C)([C@@H]34)N(C(=O)OC(C)(C)C)C2)C(CO)C1CO (stereo not given in full)
COC(=O)[C@H]1C[C@@H]1[C@H](NC(=O)OCc1ccccc1)c1ccccc1
c1ccc2c(c1)Cc1cc3ccccc3nc1-2
COC(=O)[C@@]1(Cc2ccc(F)cc2)[C@H]2c3cc(C(=O)N4CCCC4)n(Cc4cccc5ccccc45)c3C[C@H]2CN1C(=O)c1ccccc1
CCCC[C@@H]1C[C@H]1C(NC(=O)c1ccccc1)c1ccccc1 (stereo not given in full)
COC(=O)[C@@]1(Cc2ccc(OC)cc2)[C@H]2c3cc(C(=O)N(C)C)[nH]c3C[C@H]2CN1C(=O)c1ccccc1
CCC/C=C(\CCC)C(NS(=O)(=O)c1cccc2cccnc12)c1ccc(C(=O)OC)cc1 (stereo not given)
COC(=O)[C@@]1(Cc2ccc(F)cc2)[C@H]2c3cc(C(=O)N4CCCC4)n(CCc4ccc(O)c(O)c4)c3C[C@H]2CN1C(=O)c1ccccc1
CCCC1(C(=O)OC)C=C2C(=C(C)C(=O)C2C)CN1 (stereo not given)
CCCC[C@@H]1C[C@H]1C(NC(=O)c1ccco1)c1ccc(C(=O)OC)cc1 (stereo not given in full)
COC(=O)[C@@]1(Cc2ccccc2)[C@H]2c3cc(C(=O)N4CCCC4)n(Cc4ccc(O)c(OC)c4)c3C[C@H]2CN1C(=O)c1ccccc1
C[C@@H](C(=O)Nc1ccc2ccccc2c1)[C@H]1C[C@]1(C)[C@H](NS(=O)(=O)c1ccc2ccccc2c1)c1ccccc1
